For seven compounds, Potency results are on record in PubChem BioAssay (Tox21).

Inconclusive results are not listed. The source made the active and inactive calls. Unless noted, calls come from the whole dose curve.

Experiment [1] is described as follows: Nuclear factor erythroid 2-related factor 2/antioxidant responsive element (Nrf2/ARE) small molecule agonists: qHTS cell viability counter screen in human keratinocytes (AID 1919968; active = well fitted curve in the direction sought with a large enough effect in the repeat runs; an effect the other way counts as inactive or inconclusive; note: nearly all actives have a fitted effect of over 55% in size). The essentials: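 CellTiter-Fluor fluorescence, read 1 h after reagent, gave viability in the same wells as the ARE-luciferase assay. KeratinoSens cells (1,500/well) had 23 h compound exposure at 37 C/5% CO2 following 5 h plating.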
(In general: Quantitative high-throughput screening tests each substance at several concentrations.)

The nature of experiment [2]: Nuclear factor erythroid 2-related factor 2/antioxidant responsive element (Nrf2/ARE) small molecule agonists: luciferase reporter gene qHTS assay in human keratinocytes (AID 1919969). Note: nearly all actives have a fitted effect of over 35% in size. Note: potency is the fitted concentration of half-maximal effect. On the technique in general: Reporter assays use an easily measured gene product as a stand-in for the process of interest.
Experiment [3] addresses Gonadotropin-releasing hormone receptor (Homo sapiens) (UniProt P30968). The experiment can be described thus: Human gonadotropin-releasing hormone receptor (GnRHR) small molecule agonists, calcium flux assay in GnRHR-HEK293 cells (AID 1920063). Note: nearly all actives have a fitted effect of over 35% in size. In a few lines:
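Agonist mode: compounds at 15 concentrations, in triplicate, went onto calcium dye-loaded GnRHR-HEK293 cells. Intracellular calcium was then followed as 480/540 nm fluorescence at 1 s intervals over 3 min.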

In experiment [4] the target is KiSS-1 receptor (Homo sapiens) (UniProt Q969F8). The experiment can be described thus: Human kisspeptin (KISS1R) small molecule agonists, calcium flux assay in KISS1R-HEK293 cells (AID 1920064; active = well fitted curve in the direction sought with a large enough effect in the repeat runs; an effect the other way counts as inactive or inconclusive). The essentials: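 Agonist mode: intracellular calcium rise tracked at 1 s intervals over 3 min (480/540 nm) immediately after compound addition to dye-loaded KISS1R-HEK293 stable cells. Each compound tested at 15 concentrations in triplicate.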
Chain of KiSS-1 receptor (Homo sapiens) (Q969F8 whole entry, looked up): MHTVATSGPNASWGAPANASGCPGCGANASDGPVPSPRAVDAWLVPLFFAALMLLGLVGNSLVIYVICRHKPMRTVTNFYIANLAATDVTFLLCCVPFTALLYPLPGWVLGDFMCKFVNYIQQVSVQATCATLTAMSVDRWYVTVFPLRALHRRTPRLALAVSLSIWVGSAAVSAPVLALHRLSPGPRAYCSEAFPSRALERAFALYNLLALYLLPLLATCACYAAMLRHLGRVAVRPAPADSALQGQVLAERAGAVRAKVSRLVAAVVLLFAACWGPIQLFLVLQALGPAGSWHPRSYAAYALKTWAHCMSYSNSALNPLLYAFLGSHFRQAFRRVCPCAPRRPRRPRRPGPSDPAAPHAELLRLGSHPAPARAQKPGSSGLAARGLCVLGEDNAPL
(In general: Calcium assays in cells follow changes in intracellular calcium, usually with a dye or a luminescent sensor.)

Experiment [5] in a line: G protein-coupled receptor (GPCR) small molecule agonists, calcium flux assay: HEK293 wild type cell line counter screen (AID 1920065). In a few lines: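 Calcium flux counter screen: compound added in agonist mode at 15 concentrations in triplicate to dye-loaded parental HEK293 cells. Fluorescence (480/540) read kinetically for 3 min; ATP served as positive control.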
Experiment [6] is described as follows: p53 small molecule agonists, cell-based qHTS assay with rat liver microsomes (AID 1963578). The essentials: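 Agonist mode in p53RE-bla reporter cells, with compounds co-incubated 16 h at 37 C alongside 0.5 mg/mL rat liver microsomes and 0.5 mg/mL NADPH (final), followed by a 2 h LiveBLAzer detection step.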
A short description of experiment [7]: p53 small molecule agonists, cell-based qHTS assay with human liver microsomes: qHTS cell viability counter screen (AID 1963579). Note: nearly all actives have a fitted effect of over 45% in size. In a few lines: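 Metabolically activated exposure: compounds, human liver microsomes and NADPH (0.5 mg/mL final apiece) were added to p53RE-bla cells seeded 5 h earlier, left 16 h at 37 C, and then assessed for viability by CellTiter-Glo luminescence.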

The nature of experiment [8]: p53 small molecule agonists, cell-based qHTS assay with rat liver microsomes: qHTS cell viability counter screen (AID 1963580). Note: nearly all actives have a fitted effect of over 45% in size. The essentials:
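Cytotoxicity counter screen: intracellular ATP read by CellTiter-Glo luminescence in the p53 reporter wells. HCT-116 p53RE-bla cells were treated for 16 h at 37 C alongside rat liver microsomes and NADPH, each 0.5 mg/mL final.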

Experiment [9] is described as follows: p53 small molecule agonists, cell-based qHTS assay: qHTS cell viability counter screen (AID 1963581). Note: nearly all actives have a fitted effect of over 45% in size. The essentials:
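Counter screen read by CellTiter-Glo luminescence (ATP content, 30 min at room temperature), run in the same wells as the beta-lactamase reporter read. HCT-116 p53RE-bla cells saw compounds for 16 h at 37 C.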

Experiment [10] is described as follows: p53 small molecule agonists, cell-based qHTS assay (AID 1963582; active = well fitted activation curve with a large enough effect in the signal ratio in the repeat runs, not every such curve was filed as active; the % refers to the signal ratio). In a few lines: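 Read-out is beta-lactamase FRET fluorescence after 2 h at room temperature with LiveBLAzer B/G substrate. p53 response element-bla cells were treated 16 h at 37 C with compounds in DMSO, added 5 h after seeding.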
Experiment [11] addresses 5-hydroxytryptamine receptor 2A (Homo sapiens) (UniProt P28223). The experiment can be described thus: 5-hydroxytryptamine receptor 2A (HTR2A) small molecule antagonists, cell-based qHTS assay (AID 1963586). Note: nearly all actives have a fitted effect of over 45% in size. The essentials: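 CHO cells stably expressing human HTR2A were plated for 18 h at 37 C, then loaded with calcium dye for 1 h. Compounds were preincubated 5 min at room temperature before DOI (4 nM solution) was added. Kinetic fluorescence was read for 3 min.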

The target is the same in experiment [12]. The experiment can be described thus: 5-hydroxytryptamine receptor 2A (HTR2A) small molecule agonists, cell-based qHTS assay (AID 1963587). Note: nearly all actives have a fitted effect of over 30% in size. In a few lines:
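Kinetic calcium-flux fluorescence (2 min, 1 sec intervals) after compound addition in agonist mode. HTR2A-CHO cells were cultured 18 h, then dye-loaded 1 h at 37 C.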

Experiment [13] has as its target Muscarinic acetylcholine receptor M1 (Homo sapiens) (UniProt P11229). The experiment can be described thus: Cholinergic receptor muscarinic 1 (CHRM1) small molecule antagonists, cell-based qHTS assay (AID 1963588). Note: nearly all actives have a fitted effect of over 40% in size. In a few lines: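 Compounds were tested at 15 concentrations in three independent runs. Dye-loaded CHRM1-CHO cells were exposed 5 min at room temperature before stimulation by acetylcholine added at 50nM. Intracellular calcium was read kinetically on FDSS for 3 min.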

The target is the same in experiment [14]. Briefly: Cholinergic receptor muscarinic 1 (CHRM1) small molecule agonists, cell-based qHTS assay (AID 1963589). Note: nearly all actives have a fitted effect of over 35% in size. The essentials: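 Agonist-mode calcium-flux screen: compounds at 15 concentrations, three independent runs, were pin-transferred onto dye-loaded human CHRM1-CHO cells. Fluorescence was then recorded kinetically every second over minutes.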
Experiment [15] can be described thus: cAMP Responsive Elements (CRE) small molecule agonists, cell-based qHTS assay (AID 1963590). In a few lines: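 Agonist mode: compound added to CRE-bla HEK 293T cells (2,000/well, 18 h after plating) for 3 h at 37 C/5% CO2. Reporter activity detected via FRET beta-lactamase substrate, 2 h room-temperature loading.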
The target in experiment [16] is Beta-2 adrenergic receptor (Homo sapiens) (UniProt P07550). Briefly: Adrenergic beta2 receptor (ADRB2) small molecule antagonists, cell-based qHTS assay (AID 1963592). Note: series mostly up to about 92 µM; nearly all actives have a fitted effect of over 50% in size. The essentials:
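Assay format: CHO-ADRB2 cells, 18-20hr seeding at 37C/5% CO2, then compound plus 1nM isoproterenol agonist mix for 0.5hr RT. Homogeneous time-resolved fluorescence cAMP detection after 1hr, expressed as 665/615 nm ratio.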

The target is the same in experiment [17]. The experiment can be described thus: Adrenergic beta2 receptor (ADRB2) small molecule agonists, cell-based qHTS assay (AID 1963593).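 Note: CHO cells stably overexpressing human ADRB2.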 The essentials: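 CHO cells stably over-expressing ADRB2 were plated overnight at 37C, then dosed with compounds plus a stimulation mix containing 100uM IBMX and 25uM Ro-20-1724 for 0.5hr at room temperature. cAMP was measured by HTRF competition, 1hr.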

Experiment [18] addresses D(2) dopamine receptor (Homo sapiens) (UniProt P14416). The experiment can be described thus: Dopamine D2 receptor (DRD2) small molecule agonists, cell-based qHTS assay (AID 1963594). Note: nearly all actives have a fitted effect of over 35% in size. In a few lines:
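cAMP accumulation in DRD2-HEK293 cells measured by HTRF after 1 h detection; compounds added 10 min before NKH477 (200nM […]) forskolin-analogue stimulation, 30 min at room temperature, with Ro20-1724 present at 0.1 mM final.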

For experiment [19] the target is unchanged. The experiment can be described thus: Dopamine D2 receptor (DRD2) small molecule antagonists, cell-based qHTS assay (AID 1963595; active = well fitted inhibition curve with a large enough effect in the signal ratio in the repeat runs, with a control signal flat; the % refers to the signal ratio). The essentials:
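HEK293 cells stably expressing DRD2 were preincubated with 0.1 mM Ro20-1724, then with compound for 10 min at room temperature. Cells were stimulated with 200 nM NKH477 plus 12 nM quinpirole for 30 min, and cAMP was read by HTRF.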

Experiment [20] can be described thus: cAMP Responsive Elements (CRE) small molecule antagonists, cell-based qHTS assay (AID 1963591; active = well fitted inhibition curve with a large enough effect in the signal ratio in the repeat runs, not every such curve was filed as active; the % refers to the signal ratio). In a few lines: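 Antagonist mode: compounds are added alongside the adenylyl cyclase activator NKH477 (0.25 uM final) to CRE-bla HEK293T cells for 3 h. LiveBLAzer FRET substrate, 2 h at room temperature, reports bla expression.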

Chain of 5-hydroxytryptamine receptor 2A (Homo sapiens) (P28223 whole entry, looked up): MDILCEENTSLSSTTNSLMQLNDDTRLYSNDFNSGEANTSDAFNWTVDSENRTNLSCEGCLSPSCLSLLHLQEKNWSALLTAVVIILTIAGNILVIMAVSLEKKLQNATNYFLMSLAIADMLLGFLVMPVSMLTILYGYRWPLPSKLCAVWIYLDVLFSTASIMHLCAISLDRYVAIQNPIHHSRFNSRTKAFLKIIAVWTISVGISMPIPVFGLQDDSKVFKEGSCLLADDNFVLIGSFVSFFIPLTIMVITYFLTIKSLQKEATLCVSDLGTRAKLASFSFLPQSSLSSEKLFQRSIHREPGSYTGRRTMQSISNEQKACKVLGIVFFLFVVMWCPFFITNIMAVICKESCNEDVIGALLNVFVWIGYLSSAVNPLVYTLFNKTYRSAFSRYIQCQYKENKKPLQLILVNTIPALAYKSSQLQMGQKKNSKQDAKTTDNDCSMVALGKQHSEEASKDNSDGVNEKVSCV
Chain of Gonadotropin-releasing hormone receptor (Homo sapiens) (P30968 whole entry, looked up): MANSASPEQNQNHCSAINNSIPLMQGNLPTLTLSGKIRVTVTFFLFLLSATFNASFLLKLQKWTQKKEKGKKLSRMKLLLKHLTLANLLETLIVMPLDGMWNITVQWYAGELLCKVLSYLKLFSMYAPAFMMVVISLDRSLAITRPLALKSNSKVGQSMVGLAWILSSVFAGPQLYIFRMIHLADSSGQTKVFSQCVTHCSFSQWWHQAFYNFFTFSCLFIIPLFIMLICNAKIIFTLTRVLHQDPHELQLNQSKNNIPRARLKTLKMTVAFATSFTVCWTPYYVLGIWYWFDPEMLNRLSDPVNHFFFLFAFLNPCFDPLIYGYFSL
Chain of Muscarinic acetylcholine receptor M1 (Homo sapiens) (P11229 whole entry, looked up): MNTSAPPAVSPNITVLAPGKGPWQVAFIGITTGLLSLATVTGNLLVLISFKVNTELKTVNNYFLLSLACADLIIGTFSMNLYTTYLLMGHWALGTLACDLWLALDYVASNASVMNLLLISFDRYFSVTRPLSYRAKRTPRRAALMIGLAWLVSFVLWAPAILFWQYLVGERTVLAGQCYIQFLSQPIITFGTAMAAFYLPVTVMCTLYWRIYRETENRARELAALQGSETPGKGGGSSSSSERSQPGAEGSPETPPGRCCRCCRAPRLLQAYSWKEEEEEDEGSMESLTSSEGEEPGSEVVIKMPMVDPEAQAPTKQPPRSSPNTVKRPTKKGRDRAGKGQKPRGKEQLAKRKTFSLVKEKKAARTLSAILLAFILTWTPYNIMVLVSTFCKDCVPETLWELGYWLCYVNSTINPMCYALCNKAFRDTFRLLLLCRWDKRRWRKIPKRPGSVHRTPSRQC
Chain of D(2) dopamine receptor (Homo sapiens) (P14416 whole entry, looked up): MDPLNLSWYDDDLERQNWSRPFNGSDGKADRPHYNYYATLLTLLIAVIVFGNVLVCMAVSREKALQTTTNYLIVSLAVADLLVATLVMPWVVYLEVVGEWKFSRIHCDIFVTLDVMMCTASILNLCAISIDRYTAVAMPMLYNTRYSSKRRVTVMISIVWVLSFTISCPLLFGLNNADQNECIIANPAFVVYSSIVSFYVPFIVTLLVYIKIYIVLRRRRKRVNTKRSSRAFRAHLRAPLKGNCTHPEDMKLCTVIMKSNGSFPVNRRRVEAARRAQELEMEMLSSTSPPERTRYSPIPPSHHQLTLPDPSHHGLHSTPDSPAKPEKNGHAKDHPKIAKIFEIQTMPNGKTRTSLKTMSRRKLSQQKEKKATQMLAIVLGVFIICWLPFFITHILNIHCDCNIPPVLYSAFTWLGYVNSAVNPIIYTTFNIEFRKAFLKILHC
Chain of Beta-2 adrenergic receptor (Homo sapiens) (P07550 whole entry, looked up): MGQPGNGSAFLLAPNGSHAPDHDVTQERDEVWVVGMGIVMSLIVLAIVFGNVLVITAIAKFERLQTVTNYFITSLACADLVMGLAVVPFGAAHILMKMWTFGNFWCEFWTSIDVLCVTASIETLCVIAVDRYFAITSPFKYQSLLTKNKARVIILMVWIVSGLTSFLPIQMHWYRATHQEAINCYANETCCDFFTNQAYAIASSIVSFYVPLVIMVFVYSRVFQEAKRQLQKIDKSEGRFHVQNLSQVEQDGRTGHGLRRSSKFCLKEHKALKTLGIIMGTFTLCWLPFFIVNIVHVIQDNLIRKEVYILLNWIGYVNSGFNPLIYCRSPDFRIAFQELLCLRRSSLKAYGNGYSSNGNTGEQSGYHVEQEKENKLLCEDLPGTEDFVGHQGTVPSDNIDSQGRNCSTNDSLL

As to `NC(=O)CCl`, the Potency entry in experiment [1], in [3], in [4], in experiment [5], in experiment [6] and in experiment [7] was “inactive” each time. Further, the Potency result in experiment [8], in [9], in experiment [10], in [11], in [12] and in experiment [13] was “inactive” throughout. Besides, the Potency result in experiment [14], in experiment [15], in experiment [16], in experiment [17], in experiment [18] and in experiment [19] was “inactive” throughout. In addition, in [2], the Potency is 61.1 µM (active).

As for `CCOc1cc(C=O)ccc1O`, the Potency entry in experiment [1], in experiment [2], in experiment [3], in [4], in experiment [5] and in experiment [6] was “inactive” each time. Also, the Potency result in experiment [7], in experiment [8], in experiment [9], in experiment [10], in [11] and in experiment [12] was “inactive” in each case. Moreover, the Potency entry in experiment [13], in experiment [14], in [15], in experiment [16], in experiment [18] and in [19] was “inactive” each time.

For `C=CC(=O)OC(C)(C)C`, the Potency entry in [1], in experiment [2], in [3], in experiment [4], in experiment [5] and in experiment [6] was “inactive” each time. The Potency entry in [7], in experiment [8], in [9], in [10], in [11] and in [12] was “inactive” throughout. The Potency result in experiment [14], in experiment [15], in experiment [20], in [16], in [17] and in experiment [18] was “inactive” each time. The Potency result in [19] is “inactive”.

As for `N#CC(Cl)(Cl)Cl`, the Potency result in experiment [1], in experiment [2], in experiment [3], in [4], in [5] and in experiment [6] was “inactive” throughout. The Potency result in [7], in experiment [8], in [9], in experiment [11], in [12] and in [13] was “inactive” each time. For the same compound, the Potency result in experiment [14], in experiment [15], in experiment [20], in experiment [16], in [18] and in [19] was “inactive” in each case.

Regarding `CC1C=[C-]C=C1.[C-]#[O+].[C-]#[O+].[C-]#[O+].[Mn]`, the Potency result in experiment [1], in experiment [2], in [3], in experiment [4], in experiment [5] and in experiment [7] was “inactive” each time. The Potency result in experiment [8], in experiment [9], in [11], in [12], in experiment [13] and in [14] was “inactive” each time. For the same compound, the Potency result in [15], in [20], in experiment [16], in experiment [17], in experiment [18] and in experiment [19] was “inactive” in each case.

With `COP(=S)(OC)Oc1ccc(Sc2ccc(OP(=S)(OC)OC)cc2)cc1`, the Potency entry in [1], in experiment [2], in [3], in experiment [4], in experiment [5] and in experiment [7] was “inactive” each time. The Potency entry in [8], in experiment [9], in experiment [10], in experiment [11], in experiment [12] and in experiment [13] was “inactive” in each case. Besides, the Potency entry in [14], in experiment [15], in [20], in [16], in [18] and in experiment [19] was “inactive” throughout.

As to `CN(C)CCc1ccc(O)cc1`, the Potency result in [1], in [2], in experiment [3], in experiment [4], in [5] and in [6] was “inactive” in each case. The Potency result in experiment [8], in experiment [9], in experiment [11], in [12], in [13] and in experiment [14] was “inactive” in each case. Besides, the Potency result in experiment [15], in experiment [16], in experiment [18] and in [19] was “inactive” each time.
